Assay results published in PubChem BioAssay (Tox21).
Results filed as inconclusive are left out. Entries that show only a call come without a potency. Calls of active or inactive are those of the source. Calls follow the shape of the dose curve; as a rule, active = well fitted cell-killing curve with a large enough effect in the repeat runs; inconclusive = weak or mixed curves, or effect the other way; inactive = flat fitted curve, though single readings scatter.

Test: qHTS assay to identify small molecule antagonists of the retinoid acid receptor (RAR) signaling pathway - cell viability counter screen (AID 1159551); also: nearly all actives have a fitted effect of over 35% in size
Settings: C3RL4 cells viability, ATP luminescence (CellTiter-Glo), 6 h; series mostly up to 92.4 µM
Text: U.S. Tox21 Program National Center for Advancing Translational Sciences [NCATS] NIH Chemical Genomics Center [NCGC] U.S. Environmental Protection Agency [EPA] National Institutes of Environmental Health Sciences [NIEHS] National Toxicology Program [NTP] U.S. Food and Drug Administration [FDA] Tox21 Assay Overview: All-trans Retinoic acid (atRA) is the potent natural metabolite of retinol and plays an important role in normal embryonic development and maintenance of cellular phenotype in adult animals. atRA is the activating ligand for the retinoic acid receptors (RARs) which form heterodimers with retinoid X receptors (RXRs) on the retinoic acid response element (RARE). Through activation of the RAR/RXRs nuclear receptors, atRA regulates the transcription of a large number of protein-coding genes and regulatory RNAs. Intracellular levels of atRA are controlled by the retinol signaling pathway (RSP) that regulates the biosynthesis and catabolism of atRA to maintain physiological levels. Chemicals that interfere with the RSP can cause abnormal intracellular levels of atRA and therefore are potential developmental toxicants. To assess compounds for the potential adverse effect on embryonic development through interfering with retinol signaling, a cell-based RARE luciferase reporter gene assay was used. C3RL4 cell line (OARSA/CFSAN/FDA, Laurel, MD) was used to screen Tox21 10K compound library for identifying inhibitors of the RSP. Also cytotoxicity was assessed by determining the viability of cells based on the quantitation of ATP.
Tox21 Assay Protocol Summary: C3RL4 cells were seeded at 1,000/well in 4 uL of assay medium into white solid 1,536-well tissue culture plates (Greiner Bio-One North America Inc. Monroe, NC) using a Multidrop Combi (Thermo Scientific, Waltham, MA) dispenser. After incubation at 37 C and 5% CO2 for an overnight, 23 nL of compounds dissolved in DMSO, positive control or DMSO only were transferred by a Pintool station (Kalypsys, San Diego, CA). One ul of 1 uM (final concentration) of Retinol was added right after the compound addition by using a Flying Reagent Dispenser (FRD) (Aurora Discovery, San Diego, CA). After 6 hr incubation at 37 C and 5% CO2, 5 uL of CellTiter-Glo reagent (Promega Corporation, Madison, WI) was added to each assay plate using an FRD. Luminescence was quantified on a ViewLux plate reader (PerkinElmer, Waltham, MA) after 30 min incubation at room temperature.

Structure (SMILES)	Potency
CC(=O)CC(=O)N(C)C	inactive
O=C1CCCCCCCCCCC1	inactive
O=C1O[C@H]([C@H](O)CO)C(O)=C1O	inactive
Cc1cc(C)cc(O)c1	inactive
Nc1cccc(N)n1	inactive
O=C(c1ccccc1)c1ccc(O)c(O)c1O	inactive
Brc1ccc(Oc2ccc(Br)cc2)cc1	inactive
CCCOCC(C)O (stereo not given)	inactive
CN1Cc2c(N)cccc2C(c2ccccc2)C1 (stereo not given)	inactive
c1cnc2c(c1)ccc1cccnc12	inactive
Cc1ncc(CO)c(CO)c1O	inactive
CCCCCCCCO	inactive
Nc1nc(N)c2nc(-c3ccccc3)c(N)nc2n1	inactive
COCN(COC)c1nc(N(COC)COC)nc(N(COC)COC)n1	inactive
CC/C=C(\C(=O)N[C@@H]1C(=O)N2C(C(=O)OCOC(=O)C(C)(C)C)=C(COC(N)=O)CS[C@H]12)c1csc(N)n1	inactive
CC(=O)c1nccs1	inactive
OCCOCCOCCOCCOCCO	inactive
CC(C)=CCC/C(C)=C/C=O	inactive
CCCOC(=O)NCCCN(C)C	inactive
NC(N)=S	inactive

Structure (SMILES)	Potency
COC(=O)/C=C\C(=O)OC	inactive
CCOC(=O)c1ccc(O)cc1	inactive
Cc1ccccc1Cl	inactive
CC1(C)[C@@H](O[C@H]2O[C@H](C(=O)O)[C@@H](O)[C@H](O)[C@H]2O[C@@H]2O[C@H](C(=O)O)[C@@H](O)[C@H](O)[C@H]2O)CC[C@]2(C)[C@H]3C(=O)C=C4[C@@H]5C[C@@](C)(C(=O)O)CC[C@]5(C)CC[C@@]4(C)[C@]3(C)CC[C@@H]12	inactive
CC(=O)Nc1ccc(CC(=O)O)cc1	inactive
CC(O)CNCC(C)O (stereo not given)	inactive
NC(=O)c1ncn([C@@H]2O[C@H](CO)[C@@H](O)[C@H]2O)n1	inactive
Cc1nnc(NS(=O)(=O)c2ccc(N)cc2)s1	inactive
O=C1C(N(CO)C(=O)NCO)N(CO)C(=O)N1CO (stereo not given)	inactive
O=C(O)C1=NN(c2ccc(S(=O)(=O)O)cc2)C(=O)C1	inactive
CCCCCCCCCCCCCC(=O)O	inactive
Cc1ccc(C(C)C)cc1	inactive
CCc1cccc(O)c1	inactive
COc1ccc([C@@H]2CC(=O)c3c(O)cc(O[C@@H]4O[C@H](CO[C@@H]5O[C@@H](C)[C@H](O)[C@@H](O)[C@H]5O)[C@@H](O)[C@H](O)[C@H]4O)cc3O2)cc1OC	inactive
CC(C)c1ccc(C(C)C)cc1	inactive
O=Cc1ccc(CO)o1	inactive
CCn1cc(C(=O)O)c(=O)c2cc3c(cc21)OCO3	inactive
CC[N+](CC)(CC(=O)Nc1c(C)cccc1C)Cc1ccccc1	inactive
C=CC(=O)NCOCCCC	inactive
CC(=O)OCc1ccc2c(c1)OCO2	inactive
